The supplement of paper PMC13380429

Test system: Vero E6 infected with SARS-CoV-2
Experiment: inhibition of SARS-CoV-2 cytopathic effect; higher = more antiviral protection, active = above 15
Conditions: 48 h

Measured: inhibition of SARS-CoV-2 cytopathic effect

CC(=O)c1c(O)cc(C)oc1=O [dehydroacetic-acid]
inactive: 1 nM 2.87% | 8.33 nM 3.44% | 100 nM 2.94% | 833.33 nM 2.97% | 10000 nM 3.07%

COc1ccc2cc1Oc1cc3c(cc1OC)CC[N+](C)(C)[C@H]3Cc1ccc(cc1)Oc1c(OC)c(OC)cc3c1[C@@H](C2)[N+](C)(C)CC3 [metocurine]
inactive: 1 nM -0.82% | 8.33 nM 0.93% | 100 nM 1.08% | 833.33 nM -3.28% | 10000 nM -0.33%

O=C(Cc1cccc(OC(F)(F)F)c1)Nc1ccc(CCCCc2nnc(NC(=O)Cc3ccccn3)s2)nn1
inactive: 1 nM -1.49% | 8.33 nM -0.26% | 100 nM -1.18% | 833.33 nM -5.17% | 10000 nM -3.68%

O=C(O)[C@@H]1C[C@@H](O)CN1 [L-hydroxyproline]
inactive: 1 nM -3.79% | 8.33 nM -1.12% | 100 nM -0.27% | 833.33 nM -1.36% | 10000 nM -3.93%

O=C(O)c1ccc(N2N=C(Cc3ccccc3)/C(=C\c3ccc(-c4ccccc4F)o3)C2=O)cc1
inactive: 1 nM -0.59% | 8.33 nM 0.52% | 100 nM -1.43% | 833.33 nM 1.97% | 10000 nM -1.44%

O=c1c(O)c(-c2ccc(O)cc2O)oc2cc(O)cc(O)c12 [morin]
inactive: 1 nM -1.74% | 8.33 nM -0.07% | 100 nM -0.4% | 833.33 nM -4.13% | 10000 nM 0.27%

CC(C)(C(=O)O)c1ccc(C(=O)CCCN2CCC(OC(c3ccccc3)c3ccccc3)CC2)cc1 [carebastine]
inactive: 1 nM -2.83% | 8.33 nM -1.16% | 100 nM -0.91% | 833.33 nM -2.56% | 10000 nM -0.56%

Cc1oc(=O)oc1COC(=O)C1=C([C@H]2CCCO2)S[C@@H]2[C@@H]([C@@H](C)O)C(=O)N12 [faropenem-medoxomil]
inactive: 1 nM 2.73% | 8.33 nM -1.09% | 100 nM -0.59% | 833.33 nM 2.96% | 10000 nM 1.04%

Cc1cc2cc3c(C)cc(=O)oc3c(C)c2o1 [trioxsalen]
inactive: 1 nM 1.96% | 8.33 nM 2.74% | 100 nM 0.65% | 833.33 nM 3.62% | 10000 nM -0.06%

CC[C@H](CO)Nc1nc(Nc2cccc(-c3ccccn3)c2)c2ncn(C(C)C)c2n1
inactive: 1 nM -2.32% | 8.33 nM 0.36% | 100 nM 0.93% | 833.33 nM 1.09% | 10000 nM -7.74%

O=C(O)Cn1nnc(-c2cc(N3CCC(Oc4cc(F)ccc4Br)CC3)no2)n1
inactive: 1 nM -0.51% | 8.33 nM -0.71% | 100 nM 1.39% | 833.33 nM -0.54% | 10000 nM 1.73%

CC(C)=CCC/C(C)=C/CC/C(C)=C/CC[C@]1(C)CCc2cc(O)cc(C)c2O1 [delta-tocotrienol]
inactive: 1 nM 0.39% | 8.33 nM -1.44% | 100 nM 2.83% | 833.33 nM 7.95% | 10000 nM 2.88%

CCNCCS(=O)(=O)NC[C@@]1(c2ccccc2)SC(NC(=O)C(C)(C)C)=NN1C(=O)C(C)(C)C [litronesib]
inactive: 1 nM 2.17% | 8.33 nM 5.24% | 100 nM 2.46% | 833.33 nM 0.96% | 10000 nM 0.39%

CC(C)NCC(O)COc1cccc2[nH]c3ccccc3c12 (stereo not given) [carazolol]
inactive: 1 nM 1.76% | 8.33 nM -2.21% | 100 nM -1.61% | 833.33 nM 0% | 10000 nM -4.08%

O=C1S/C(=C\c2ccc(OCc3cccc(B(O)O)c3)cc2)C(=O)N1Cc1ccc(F)cc1
inactive: 1 nM -1.35% | 8.33 nM 1.46% | 100 nM 0.45% | 833.33 nM 3.95% | 10000 nM -1.14%

Cc1cc(C)c(CNC(=O)c2cc(-c3ccc(CN4CCOCC4)cc3)cc3c2cnn3C2CCCC2)c(=O)[nH]1
inactive: 1 nM -0.23% | 8.33 nM 1.2% | 100 nM 1.14% | 833.33 nM -1.29% | 10000 nM -1.46%

CCc1cccc(CC)c1NC(=O)CN(CC(=O)O)CC(=O)O [etifenin]
inactive: 1 nM -0.66% | 8.33 nM 1.39% | 100 nM 0.25% | 833.33 nM 0.46% | 10000 nM 3.26%

CN[C@@H](C)C(=O)N[C@H](C(=O)N1CCC[C@H]1C(=O)Nc1sc(-c2ncco2)nc1-c1ccccc1)C1CCCCC1
inactive: 1 nM -0.55% | 8.33 nM -0.2% | 100 nM -0.7% | 833.33 nM 0.89% | 10000 nM 0.18%
